Source: PubChem BioAssay (several laboratories)
In the library only some 3.8% were active in any assay of this set; here they are far more common.
Ecoli rRNA inh: selective bacterial rRNA inhibition in E. coli; actives 1.6% (n = 350,000); E. coli WT GFP vs humanized-ribosome RFP mutants, fluorescence, 24 h; stronger effect = lower value; DMSO median 0, no signal -100; AID 720706; GFP signal change (wild-type ribosome), % (no concentration beside the values);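 active = significant combined selectivity score with lowered wild-type GFP, culture density cut under 30%, mutant RFP and density less affected; inactive = any of these conditions unmet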
proKLK7 act: proKLK7 (human) activation, primary screen; P49862; activation, % at 7 µM; AID 652039; actives 0.9% (n = 370,000); purified proKLK7, EDANS-DABCYL substrate fluorescence; 100% is mature enzyme control, 0% vehicle;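 active = activation above the mean of all tested compounds plus 3 SD, computed per campaign excluding outliers beyond control limits, cut at about 13% in these data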
Target sequence (P49862 whole entry, looked up): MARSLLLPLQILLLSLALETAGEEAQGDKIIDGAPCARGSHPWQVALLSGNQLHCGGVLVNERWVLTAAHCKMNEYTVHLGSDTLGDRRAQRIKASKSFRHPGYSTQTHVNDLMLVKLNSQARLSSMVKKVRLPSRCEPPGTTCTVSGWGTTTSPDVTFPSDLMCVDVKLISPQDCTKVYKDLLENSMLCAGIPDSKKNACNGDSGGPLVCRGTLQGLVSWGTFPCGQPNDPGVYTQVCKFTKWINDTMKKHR
ADAM10 inh: ADAM10 inhibition, QFRET primary screen | recombinant ADAM10, EDANS/DABCYL FRET peptide cleavage, 3 h | inhibition, % at 7 µM | actives 0.62% (n = 370,000) | AID 720582;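 active = inhibition above a per-campaign cutoff equal to the mean of compounds falling between control-based bounds plus 3 SD, cut at about 20% in these data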;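 note: 0% = DMSO wells while the 100% control is not disclosed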
FGF22 binding: shifts melting point of recombinant human FGF22; Q9HCT0; recombinant FGF22 thermal shift, SYPRO orange fluorescence; percent of sucrose octasulfate shift, DMSO zero; activity (Tm shift, normalised), % at 9.99 µM; actives 1.5% (n = 340,000); AID 651658;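 active = mean Tm shift, scaled 0 neutral to 100 positive control, at about 1.3% or above, every replicate too, limit read from the data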
Target sequence (Q9HCT0 whole entry, looked up): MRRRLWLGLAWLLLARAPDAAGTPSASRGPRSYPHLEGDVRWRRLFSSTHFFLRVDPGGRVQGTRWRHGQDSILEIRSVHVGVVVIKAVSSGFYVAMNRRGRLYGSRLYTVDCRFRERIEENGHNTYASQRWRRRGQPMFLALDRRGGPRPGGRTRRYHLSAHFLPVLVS
ADAM17 inh: inhibits human ADAM17 | recombinant ADAM17, EDANS/DABCYL FRET peptide cleavage | inhibition, % at 6.95 µM | actives 0.83% (n = 370,000) | AID 720648;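 active = inhibition above the mean of compounds lying between control limits plus 3 SD, set per campaign, cut at about 8.5% in these data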;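 note: 0% = DMSO-only wells as the low control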
proKLK7 act conf: confirmation of human kallikrein-7 zymogen activators | shares compounds with proKLK7 act | activation, % at 7 µM | AID 686949 | actives 68% (n = 3,200) | purified proKLK7, EDANS-DABCYL substrate fluorescence; scaled: vehicle 0, mature enzyme 100;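 active = activation, as change over the incubation, above the mean of all tested compounds plus 3 SD, cut at about 13% in these data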
EDANS interfere: optically interferes with EDANS-DABCYL signal, flagging KLK7 hits; EDANS-DABCYL substrate fluorescence interference, no enzyme, 4 h; solvent 0%, active enzyme control 100%; AID 686952; shares compounds with proKLK7 act; activation, % at 7 µM; actives 80% (n = 3,200);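 active = activation above the all-compound mean plus 3 SD, ignoring values outside control-based bounds, cut at about 4.8% in these data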;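 note: value is the 4 h activation minus the activation read at time zero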
K7 EDANS ctr: optically interferes with EDANS-DABCYL fluorescence, kallikrein-7 activator counter-screen; EC50, µM; AID 720493; EDANS-DABCYL peptide fluorescence interference, no enzyme; actives 20% (n = 250); shares compounds with proKLK7 act;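 active = compounds that raise the fluorescence signal in this interference counterscreen, with EC50 at or below 10 µM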;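 note: intact quenched peptide substrate alone read at 355 nm excitation and 520 nm emission; signal is fluorescence gain from T0 to T4 after four hours at room temperature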
* hit, by the source's call; i = inactive; · = not tested or not shown.

SMILES | Ecoli rRNA inh | proKLK7 act | ADAM10 inh | FGF22 binding | ADAM17 inh | proKLK7 act conf | EDANS interfere | others
C(=N\n1cnnc1)/c1ccc(N2CCOCC2)cc1 | · | 0 | -42 | · | -14 | · | ·
O=S(=O)(c1cccc(C(F)(F)F)c1)N1CCC(O)(c2cccnc2)CC1 | · | 1 | 7 | · | 0 | · | ·
COCC(=O)Nc1ccc2c(c1)OC[C@@H](C)N(Cc1ccccc1F)C[C@@H](C)[C@H](OC)CN(C)C2=O | -2 | · | · | 0 | · | · | ·
COCCN(C(=O)c1ccccc1Oc1ccccc1)c1c(N)n(CC(C)C)c(=O)[nH]c1=O | 10 | 0 | -8 | 1 | 1 | · | ·
Cc1ccc[n+](-c2nc3ccccc3nc2[N-]S(=O)(=O)c2ccccc2)c1 | -1 | 1 | -1 | 0 | -4 | · | ·
C[C@H](O)[C@@H]1C(=O)N2CCc3c([nH]c4ccccc34)[C@@H]2C[C@@H]1N(C)C(=O)NC1CCCCC1 | 2 | 36* | i | 0 | i | 26* | 21* | K7 EDANS ctr=8.4*
COc1cc(C2Nc3ccccc3C(=O)N2NS(C)(=O)=O)c([N+](=O)[O-])cc1OC (stereo unspecified) | -8 | 6 | -74 | 0 | -24 | · | ·
COc1ccc(CN2C[C@@H](O)COC[C@H]3O[C@@H](CC(=O)NCCN4CCCC4)CC[C@@H]32)cc1 | 8 | · | · | 0 | · | · | ·
CC(C)COC(=O)N(C)C[C@H]1OCc2ccccc2-c2c(n(C)c3ccccc23)C(=O)N([C@@H](C)CO)C[C@@H]1C | -5 | · | · | 0 | · | · | ·
C[C@@H](NC(=O)C[C@@H]1C[C@H]2c3cc(NC(=O)C4CCOCC4)ccc3O[C@H]2[C@H](CO)O1)c1ccccc1 | 2 | · | · | 0 | · | · | ·
CCCN1CCN(C(=O)c2cc3c(s2)-c2ccccc2OC3)CC1 | -7 | 66* | i | 0 | i | -94 | 84*
O=C(c1cc(-c2cccs2)nc2ccccc12)N1CCN(CCO)CC1 | 6 | 14* | i | 0 | -348 | 22* | 14* | K7 EDANS ctr=>69
O=C(C[C@@H]1CC[C@H]2[C@@H](COC[C@H](O)CN2S(=O)(=O)c2cccc(Cl)c2)O1)Nc1ccccc1 | -7 | · | · | 0 | · | · | ·
CC1CC(C)CN(CCCNC(=O)c2cc3c(s2)-c2ccccc2OC3)C1 (stereo unspecified) | -4 | 44* | i | 0 | i | -37 | -60
C[C@H]1CCCCO[C@H](CN(C)S(=O)(=O)c2cn(C)cn2)[C@@H](C)CN([C@@H](C)CO)C(=O)c2cc(NC(=O)CCC(F)(F)F)ccc2O1 | 1 | · | · | 0 | · | · | ·
C[C@@H]1CCCCO[C@H](CN(C)C)[C@H](C)CN([C@@H](C)CO)C(=O)c2cc(NC(=O)Nc3ccccc3)ccc2O1 | -2 | · | · | 0 | · | · | ·
O=C1Nc2ccc(S(=O)(=O)NCC3CCCO3)c3cccc1c23 (stereo unspecified) | 10 | 48* | i | 0 | -386 | 66* | 74*
C[C@@H]1CN([C@@H](C)CO)C(=O)c2cc(C#CC3CC3)cnc2O[C@H]1CN(C)Cc1ccccc1C(=O)O | -3 | · | · | 0 | · | · | ·
Nc1c(C(=O)N/N=C/c2cccnc2)oc2nc(-c3ccco3)cc(-c3ccco3)c12 | 8 | -4 | -237 | 0 | -55 | · | ·
COC(=O)c1ccc(CSc2nnc(CS(=O)Cc3ccc(Br)cc3)n2-c2ccccc2)cc1 (stereo unspecified) | -35 | 0 | 3 | 0 | 5 | · | ·
N#C/C(=C/c1ccc(-c2ccc(S(N)(=O)=O)cc2)o1)C(=O)Nc1ccccc1 | · | 27* | -79 | · | -23 | 16* | 0 | K7 EDANS ctr=i
C=CCn1c(N)c(C(=O)OCCC)c2nc3ccccc3nc21 | · | 60* | i | · | i | 52* | 50*
O=S(=O)(N[C@@H]1CC[C@@H](CCn2cc(-c3ccccn3)nn2)O[C@H]1CO)c1cccc(F)c1 | -1 | · | · | 0 | · | · | ·
COc1cc2c(cc1OC)C(c1cc(OC)c(OC)c(OC)c1)C1(O)C(=O)OCC1(O)C2 (stereo unspecified) | 13 | 57* | 0 | 0 | -1 | 0 | 1
COc1ccc(-c2cc(-c3ccccc3)nc(=O)[nH]2)cc1 | 10 | 62* | i | 0 | i | 31* | 46*
SMILES | Ecoli rRNA inh | proKLK7 act | ADAM10 inh | FGF22 binding | ADAM17 inh | proKLK7 act conf | EDANS interfere | others
NC(=O)c1cc2ccc(O)cc2oc1=Nc1ccccc1 | · | 40* | i | · | i | 10 | 7.9*
CCOC(=O)C1CCN(C(=O)Nc2ccc3nccnc3c2)CC1 | · | 14* | i | · | -234 | 71* | 71*
COC(=O)C1=NN(c2ccccc2OC)C2C(=O)N(c3ccccc3OC)C(=O)C12 (stereo unspecified) | 4 | 15* | -3 | 0 | 6 | 8 | 11*
C[C@@H]1CN([C@@H](C)CO)C(=O)c2cc(NC(=O)C3CC3)ccc2O[C@H]1CN(C)Cc1ccc(-c2ccccc2)cc1 | 0 | · | · | 0 | · | · | ·
C[C@@H]1CN([C@H](C)CO)C(=O)c2cc(NS(=O)(=O)c3cccs3)ccc2O[C@H]1CN(C)C(=O)Nc1ccccc1 | 5 | · | · | 0 | · | · | ·
O=C(C[C@H]1CC[C@@H](NC(=O)Nc2ccc(C(F)(F)F)cc2)[C@@H](CO)O1)NCCN1CCCC1 | -1 | · | · | 0 | · | · | ·
CCCc1cc(NCCN(C)C)n2c(nc3ccccc32)c1C#N | -3 | 57* | i | 0 | i | 20* | 6.5* | K7 EDANS ctr=>70
Cc1ccc(-c2csc(NC(=O)COc3ccc(N(C)S(=O)(=O)c4ccc(C)cc4)cc3)n2)cc1 | 7 | 0 | 0 | 0 | -1 | · | ·
COC(=O)[C@]1(C)N[C@H](CN(C)C(=O)c2ccccc2)[C@@H]2C(=O)N(Cc3ccccc3)C(=O)[C@@H]21 | 4 | 0 | -2 | 0 | -3 | · | ·
COc1ccc(C2Nc3ccccc3C(=O)N2NS(C)(=O)=O)c(OC)c1 (stereo unspecified) | 5 | 69* | i | 0 | -253 | 11 | 15*
CCc1cc(=O)oc2cc(C)cc(OCC(C)=O)c12 | -7 | 13* | -276 | 0 | -122 | 12 | 17*
COc1ccc2c3c(n(C)c2c1)[C@@H](CO)N(C(=O)CC1CC1)CC31CCN(Cc2ccncc2)CC1 | -3 | · | · | 0 | · | · | ·
CC(C)n1c(=N)c(C(=O)NCCc2ccccc2)cc2c(=O)n3ccccc3nc21 | · | 134* | i | · | i | -51 | -64
COc1ccc2[nH]c(=O)c(C(=O)O)cc2c1 | 11 | 19* | i | 0 | -225 | 11 | 21*
Cc1cnc(-c2nnc(N(C)C(=O)c3cccnc3)s2)cn1 | · | 42* | -21 | · | -8 | 72* | 74*
Cc1cc(=O)oc2c(CN3CCOCC3)c(O)ccc12 | 5 | 100* | i | 0 | i | 74* | 65*
COc1ccc(S(=O)(=O)Nc2ccc3c(c2)CC(=O)N([C@@H](C)CO)C[C@@H](C)[C@H](CN(C)S(=O)(=O)c2ccc(Cl)cc2)O3)cc1 | -1 | · | · | 0 | · | · | ·
Nc1c(C(=O)Nc2ccccc2)c2nc3ccccc3nc2n1CCCN1CCOCC1 | · | -8 | -17 | 0 | -13 | · | ·
